Results as given in PubChem BioAssay (EPA / NIEHS).
Activity calls are given as the source filed them. The calls were made as follows: active = hit-call score of the fitted dose curve at least 0.9, where 1 is the maximum; inactive = score below 0.9.

Tests used:
[1] = read-out: Tumor necrosis factor receptor superfamily member 6 (Homo sapiens) (UniProt P25445); test: LTEA_HepaRG_FAS: Life Technologies and Expression Analysis (LTEA) Assay for Fas cell surface death receptor (FAS) using HepaRG (AID 2283447); conditions: mRNA level, 48 h; actives raise or lower the signal
Outline: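 Differentiated human HepaRG cells, pre-cultured 48 h, were exposed in duplicate for 48 h to 8-point half-log concentrations (top 100 uM, 0.5% DMSO) in serum-free induction medium; FAS mRNA measured by qRT-PCR, normalized to ACTB/GAPDH/POLR2A, bidirectional fit versus DMSO.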

[2] = CEETOX_H295R_11DCORT: CeeTox H295R High-throughput Steroidogenesis Assay for 11-Deoxycortisol (11DCORT) (AID 2283432); conditions: actives raise or lower the signal;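 as to AC50: 11-deoxycortisol secreted into the medium measured by LC-MS/MS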
Outline: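 Human adrenal H295R cells were prestimulated with 10 uM forskolin for 48 h, then exposed to test chemical (0.1% DMSO final) for 48 h. Medium 11-deoxycortisol was quantified by MTBE extraction and HPLC-MS/MS; bidirectional fitting relative to DMSO.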

[3] = CEETOX_H295R_OHPREG: CeeTox H295R High-throughput Steroidogenesis Assay for OH-Pregnenolone (OHPREG) (AID 2283434); conditions: actives raise or lower the signal
Outline: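 Human adrenal H295R cells were prestimulated 48 h with 10 uM forskolin, then exposed 48 h to chemical in 0.1% DMSO. Medium 17alpha-hydroxypregnenolone was quantified by HPLC-MS/MS after MTBE extraction; bidirectional fitting versus DMSO baseline.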

[4] = CEETOX_H295R_CORTIC: CeeTox H295R High-throughput Steroidogenesis Assay for Corticosterone (CORTIC) (AID 2283437); conditions: actives raise or lower the signal;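 also: corticosterone secreted into medium quantified by mass spectrometry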
Outline: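 H295R cells were prestimulated 48 h with 10 uM forskolin, then exposed 48 h to test chemical in 0.1% DMSO. Medium corticosterone was MTBE-extracted and quantified by HPLC-MS/MS; bidirectional fit versus DMSO baseline.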

[5] = CEETOX_H295R_CORTISOL: CeeTox H295R High-throughput Steroidogenesis Assay for Cortisol (AID 2283438); conditions: actives raise or lower the signal;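 also: cortisol secreted into medium quantified by LC-MS/MS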
Outline: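 Forskolin-primed H295R cells (10 uM, 48 h) treated 48 h with test chemical in 0.1% DMSO. Cortisol in medium quantified by MTBE extraction and HPLC-MS/MS; bidirectional fit vs DMSO, MTT viability in same wells.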

[6] = CEETOX_H295R_DOC: CeeTox H295R High-throughput Steroidogenesis Assay for DOC (AID 2283439); conditions: actives raise or lower the signal
Outline: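 H295R cells prestimulated 48 h with 10 uM forskolin, then exposed 48 h to test chemical (0.1% DMSO final). Medium 11-deoxycorticosterone measured by HPLC-MS/MS after MTBE extraction; bidirectional fit vs DMSO, viability checked by MTT in same wells.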

[7] = CEETOX_H295R_ESTRADIOL: CeeTox H295R High-throughput Steroidogenesis Assay for Estradiol (AID 2283440); conditions: actives raise or lower the signal;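 also: estradiol secreted into medium quantified by LC-MS/MS after dansyl derivatisation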
Outline: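 Estradiol in spent medium measured by LC-MS/MS after dansyl chloride derivatisation. Forskolin-primed (10 uM, 48 h) human adrenal H295R cells received test chemical 48 h at 0.1% DMSO; concentrations lowered until MTT viability >/=70%.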

[8] = CEETOX_H295R_ESTRONE: CeeTox H295R High-throughput Steroidogenesis Assay for Estrone (AID 2283441); conditions: actives raise or lower the signal;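 also: estrone secreted into medium measured by LC-MS/MS after dansyl derivatization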
Outline: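 H295R cells prestimulated 48 h with 10 uM forskolin, then exposed 48 h to chemicals in 0.1% DMSO final; estrone in medium extracted with MTBE, dansyl-derivatized, quantified by HPLC-MS/MS; bidirectional fitting versus DMSO, viability by MTT.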

[9] = CEETOX_H295R_PROG: CeeTox H295R High-throughput Steroidogenesis Assay for Progesterone (PROG) (AID 2283442); conditions: actives raise or lower the signal;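 as to AC50: human H295R adrenal cells primed with 10 µM forskolin before dosing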
Outline: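 Progesterone secreted by human H295R cells was measured by LC-MS/MS following 48 h chemical exposure at 0.1% DMSO, preceded by 48 h forskolin (10 uM) stimulation. Same-well MTT viability; cytotoxic concentrations diluted 10- or 100-fold and retested.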

[10] = CEETOX_H295R_ANDR: CeeTox H295R High-throughput Steroidogenesis Assay for Androstenedione (ANDR) (AID 2283436); conditions: actives raise or lower the signal
Outline: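 H295R human adrenal cells (passages ≤10) were exposed to test chemicals for 48 h; androstenedione in medium was MTBE-extracted and quantified by HPLC-MS/MS against a 7-point standard curve. Bidirectional fitting used DMSO as baseline.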

Measured: AC50

C1CNCCN1
inactive: [1]

C=C[C@@]1(C)CC(=O)[C@]2(O)[C@@]3(C)[C@@H](O)CCC(C)(C)[C@@H]3[C@H](O)[C@H](OC(C)=O)[C@@]2(C)O1
active: [2] 0.51 µM | [3] 0.817 µM | [4] 0.609 µM | [5] 0.726 µM | [6] 0.418 µM | [7] 0.774 µM | [8] 0.719 µM
inactive: [9]

CC(C)(C)NC(=O)[C@H]1CC[C@H]2[C@@H]3CC[C@H]4NC(=O)C=C[C@]4(C)[C@H]3CC[C@]12C
active: [2] 34.4 µM | [5] 36.3 µM | [6] 13.5 µM | [9] 1.57 µM
inactive: [4]

CCOC(=O)C1=NN(c2ccc(Cl)cc2Cl)C(C)(C(=O)OCC)C1 (stereo unspecified)
inactive: [2] | [3] | [10] | [4] | [5] | [6] | [7] | [8] | [9]

COc1ccc(C(=O)c2ccccc2)c(O)c1
active: [10] 25 µM | [4] 11.1 µM
inactive: [2] | [3] | [5] | [6] | [7] | [8] | [9]

O=C(OCc1ccccc1)c1ccc(O)cc1
inactive: [4]
active: [2] 36.8 µM | [3] 30.5 µM | [5] 36.9 µM | [6] 42.7 µM | [7] 50 µM | [8] 37.5 µM | [9] 24.6 µM

CN(C)c1ccc2nc3ccc(=[N+](C)C)cc-3sc2c1
inactive: [2] | [3] | [4] | [5] | [7] | [8]
active: [6] 0.598 µM | [9] 0.617 µM

Nc1ccc(C(=O)O)cc1
inactive: [1]

O=C(O)c1cc(O)c2ccccc2c1O
active: [6] 0.445 µM | [9] 0.5 µM
inactive: [2] | [3] | [4] | [5] | [7] | [8]

CC(C)(c1ccccc1)c1ccc(Nc2ccc(C(C)(C)c3ccccc3)cc2)cc1
inactive: [4]
active: [2] 2.72 µM | [3] 1.54 µM | [5] 9.95 µM | [6] 0.82 µM | [9] 1.84 µM

CCN1CN(CC)CN(CC)C1
inactive: [2] | [3] | [4] | [5] | [6] | [7] | [8] | [9]

COc1ccc(-c2coc3cc(O)cc(O)c3c2=O)cc1
inactive: [4] | [7] | [8]
active: [2] 6.15 µM | [3] 7.39 µM | [5] 3.65 µM | [6] 5 µM | [9] 1.81 µM

C=CC(=O)OCCCCCCOC(=O)C=C
inactive: [2] | [3] | [10] | [4] | [5] | [6] | [7] | [8] | [9]

Cc1ccc([N+](=O)[O-])cc1N
active: [9] 30.2 µM
inactive: [3] | [1]
